PPARg SRC-2 ag: agonists of PPARg-SRC-2 recruitment, primary screen, biochemical, HTS; Peroxisome proliferator-activated receptor gamma (Homo sapiens), P37231; PPARgamma LBD-SRC-2 recruitment; activation, % at 8 µM; 200,000 compounds, 0.34% hits; in the data active means activation above about 22%;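 further: 0% = vehicle and 100% = reference agonist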
Target sequence (P37231 whole entry, looked up, the tested form may be a part): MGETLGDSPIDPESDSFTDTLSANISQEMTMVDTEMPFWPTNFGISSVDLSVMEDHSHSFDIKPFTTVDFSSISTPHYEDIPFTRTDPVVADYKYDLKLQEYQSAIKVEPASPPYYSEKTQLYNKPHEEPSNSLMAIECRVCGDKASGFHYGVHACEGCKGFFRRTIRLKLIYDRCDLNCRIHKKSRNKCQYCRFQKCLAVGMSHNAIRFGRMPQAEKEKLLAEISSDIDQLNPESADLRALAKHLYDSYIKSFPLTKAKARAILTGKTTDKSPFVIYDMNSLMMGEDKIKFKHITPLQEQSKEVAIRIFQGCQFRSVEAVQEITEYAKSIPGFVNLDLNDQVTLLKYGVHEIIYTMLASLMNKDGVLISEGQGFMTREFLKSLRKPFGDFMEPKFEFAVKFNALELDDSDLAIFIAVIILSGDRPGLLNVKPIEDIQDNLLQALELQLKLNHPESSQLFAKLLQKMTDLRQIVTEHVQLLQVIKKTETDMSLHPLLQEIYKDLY
PPARg SRC3 recr: PPARgamma agonists recruiting SRC-3 coactivator, primary screen, biochemical; Peroxisome proliferator-activated receptor gamma (Homo sapiens), P37231; biochemical PPARgamma/SRC-3 coactivator recruitment assay; activation, % at 8 µM; 200,000 compounds, 0.26% hits; in the data active means activation above about 23%;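 further: 0% = DMSO and 100% = reference agonist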
PPARg SRC1 recr: PPARgamma agonists recruiting SRC-1 coactivator, primary screen, biochemical; Peroxisome proliferator-activated receptor gamma (Homo sapiens), P37231; PPARgamma-SRC-1 coactivator recruitment biochemical assay; AID 631, 2007; 200,000 compounds, 0.41% hits; activation, % at 8 µM; in the data active means activation above about 19%;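 further: 0% = DMSO and 100% = reference agonist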
TR-FRET SRC-2 ct: TR-FRET signal artefacts, primary screen, artefact control for PPARgamma SRC-2 agonist project, biochemical; TR-FRET artefact counter-screen; hits give high values; AID 1049, 2008; 200,000 compounds, 0.4% hits; TR-FRET ratio at 8 µM
SRC1 TRFRET art: TR-FRET detection interference compounds, primary screen, artefact control for PPARgamma SRC-1 recruitment agonists, biochemical, TR-FRET emission ratio | TR-FRET ratio at 8 µM | 99,000 compounds, 0.34% hits | TR-FRET detection artefact counter-screen; hits give high values; in the data active means TR-FRET ratio above about 2300
SRC3 TRFRET art: TR-FRET detection interference compounds, artefact control for PPARgamma SRC-3 recruitment agonists, biochemical, TR-FRET ratio. TR-FRET artefact counter-screen, PPARgamma/SRC-3 format; hits give high values. TR-FRET ratio at 8 µM. 99,000 compounds, 0.39% hits
PPARg SRC2 ag: agonists of PPARgamma SRC-2 coactivator recruitment, confirmation, biochemical, HTS; shares compounds with PPARg SRC3 recr; biochemical SRC-2 recruitment by PPARgamma; activation, % at 8 µM; 790 compounds, 52% hits; AID 1297, 2008; in the data active means activation above about 22%;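 further: 0% = vehicle alone and 100% = reference agonist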
PPARg SRC1 conf: PPARgamma agonists recruiting SRC-1 coactivator, confirmation, biochemical; PPARgamma–SRC-1 coactivator recruitment biochemical assay; 790 compounds, 43% hits; AID 1300, 2008; shares compounds with PPARg SRC3 recr; activation, % at 8 µM; in the data active means activation above about 20%;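 further: 0% = vehicle wells and 100% = reference agonist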
PPARg SRC3 ag: PPARgamma-driven SRC-3 coactivator recruitment agonists, confirmation, biochemical; AID 1301, 2008; activation, % at 8 µM; 790 compounds, 29% hits; biochemical PPARgamma-SRC-3 coactivator recruitment, agonist mode; shares compounds with PPARg SRC3 recr; in the data active means activation above about 24%;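 further: 0% = vehicle wells and 100% = reference agonist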
Numbers without * were called inactive; . = no result shown. Hits are enriched below; roughly 0.84% of the tested compounds scored in any of these assays. Unless noted, no stated cut-off is given here; in the data, active means TR-FRET ratio above about 2000; inactive means the rest.

SMILES | PPARg SRC-2 ag | PPARg SRC3 recr | PPARg SRC1 recr | TR-FRET SRC-2 ct | SRC1 TRFRET art | SRC3 TRFRET art | PPARg SRC2 ag | PPARg SRC1 conf | PPARg SRC3 ag
CCC1(CC)NC(=O)N(CC(=O)OCC(=O)Nc2sccc2C#N)C1=O | 0.0 | 5.1 | 4.4 | 1647 | 1885 | 1677 | . | . | .
Fc1ccc(Br)cc1C1C=C(c2ccc(Br)s2)Nc2ncnn21 (stereo unspecified) | 51.1* | 31.9* | 46.3* | 2711* | 3232* | 3060* | 53.8* | 35.2* | 38.7*
COc1ccc(Cl)cc1-c1n[nH]c(=S)o1 | 103.6* | 118.8* | 56.9* | 3750* | . | . | 71.7* | 50.5* | 48.8*
Cc1[nH]c2ccccc2c1/C=C/c1cc[n+](C)cc1 | 10.2 | 16.7 | 24.6* | 1692 | . | . | 17.4 | 13.2 | 11.8
C=CCn1c(-c2cc(Cl)ccc2OC)n[nH]c1=S | 26.0* | 19.7 | 18.9* | 1913 | . | . | 29.7* | 21.5* | 21.1
Cc1ccc(CN2CCN(Cc3ccc(OC(C)C)cc3)CC2CCO)o1 (stereo unspecified) | -4.1 | -1.9 | 2.1 | 1596 | 1584 | 1418 | . | . | .
CC(C)OCCCNC(=O)c1ccc2c(c1)ncn2C1CCCC1 | 5.4 | 0.2 | -2.8 | 1616 | 1809 | 1561 | . | . | .
COc1ccc(N2C(=O)c3ccccc3NC2c2ccc(OC)c(COc3ccccn3)c2)cc1 (stereo unspecified) | -2.5 | -0.2 | -2.9 | 1704 | 2104 | 1598 | . | . | .
CCn1c(=O)cc(OCC(=O)NCc2cccnc2)c2ccccc21 | -0.9 | 0.7 | 4.2 | 1642 | . | . | . | . | .
CC(=O)N=c1sc2nc3ccccc3nc2n1N(C(C)=O)C(C)=O | 25.6* | 14.7 | 15.3 | 1906 | 2476* | 1815 | 44.2* | 31.4* | 28.6*
O=C(/C=C/c1cccc(Cl)c1)NCc1ccccc1 | 18.1 | 3.7 | 6.3 | 1741 | 2179 | 1574 | . | . | .
Cc1cc(C)c(C)c(S(=O)(=O)N2CCN(c3ccc(O)cc3)CC2)c1C | -1.6 | 4.0 | -0.1 | 1413 | 1824 | 1565 | . | . | .
CSc1cnn(-c2ccccc2)c(=O)c1SC | 120.8* | 151.6* | 105.8* | 3988* | . | . | 98.7* | 68.1* | 67.5*
CC(=O)Oc1cc2cccc(OC(C)=O)c(=O)c2c(OC(C)=O)c1OC(C)=O | 16.6 | 10.4 | 11.3 | 1830 | 1973 | 1773 | 8.5 | 7.5 | 4.0
O=C(CSc1ncnc2c1oc1ccccc12)NCc1ccc(F)cc1 | 70.9* | 62.7* | 57.5* | 3344* | . | . | 47.7* | 34.5* | 28.8*
CCCCNC(=O)COC(=O)c1ccc(N(C)C)cc1 | 4.2 | -0.7 | 2.3 | 1529 | 1973 | 1543 | . | . | .
COc1ccc(Nc2nc(N)nc(CN3CCN(c4ccc(F)cc4)CC3)n2)cc1 | 10.3 | 4.5 | 23.7* | 1746 | 2427* | 1573 | 5.3 | 3.4 | 2.8
COC(=O)c1ccc(NC(=O)CSc2ccccc2)cc1 | -4.9 | 5.0 | 1.6 | 1612 | 1964 | 1619 | . | . | .
CC(C)C[C@H](NC(=O)OC(C)(C)C)c1nnc(SCc2cccc(F)c2)o1 | 0.4 | 6.3 | 14.7 | 1571 | . | . | . | . | .
CC(C)(C)c1ccc(-c2nc3n(c(=O)c2C#N)CCS3)cc1 | -8.4 | 0.1 | 1.3 | 1413 | 1726 | 1541 | . | . | .
CN1CCC/C1=C/C=C1\SC(=S)NC1=O | 24.3* | 11.3 | 14.3 | 1675 | 2166 | 1794 | 1.0 | 3.2 | 3.2
Clc1ccc(-c2nnc3sc(-c4ccc(Br)o4)nn23)c(Cl)c1 | 22.9* | 20.8 | 6.4 | 1760 | . | . | 15.0 | 10.2 | 9.9
CCn1c2c(c3cc(Br)ccc31)CCC/C2=N\O | 39.5* | 61.2* | 34.1* | 2351* | . | . | 45.4* | 30.1* | 28.9*
c1ccc2sc(N3CCOCC3)nc2c1 | 8.8 | -1.2 | 6.3 | 1698 | . | . | . | . | .
Cc1cc(NC(=O)CSc2nc(-c3ccccc3Cl)nc3c2c(=O)n(C)c(=O)n3C)no1 | 0.8 | 2.6 | -0.2 | 1650 | 1775 | 1404 | . | . | .
SMILES | PPARg SRC-2 ag | PPARg SRC3 recr | PPARg SRC1 recr | TR-FRET SRC-2 ct | SRC1 TRFRET art | SRC3 TRFRET art | PPARg SRC2 ag | PPARg SRC1 conf | PPARg SRC3 ag
Cn1c(=O)cc(SCC(=O)Nc2ccc3c(c2)OCO3)c2ccccc21 | 59.6* | 42.5* | 31.9* | 2627* | . | . | 42.1* | 27.6* | 27.1*
CC(C)C(C)(C#N)NC(=O)CSc1nnc(-c2ccncc2)n1Cc1ccccc1 (stereo unspecified) | 10.8 | 8.3 | 6.6 | 1578 | . | . | . | . | .
CCn1c(=O)cc(SCC(=O)NCCN2CCN(Cc3ccccc3)CC2)c2ccccc21 | 62.8* | 70.2* | 49.0* | 3069* | . | . | 29.1* | 15.8 | 18.4
CC1(C)OC(=O)C(=Cc2ccc(-c3ccc(S(N)(=O)=O)cc3)o2)C(=O)O1 | -5.2 | -1.0 | -1.6 | 1382 | 1707 | 1686 | . | . | .
CCn1c(SCC(=O)OC2CCCCC2)nnc1-c1ccncc1 | 29.4* | 13.2 | 3.1 | 2048* | . | . | -2.3 | -2.9 | -2.1
Cc1onc(-c2ccccc2Cl)c1C(=O)Nc1nnc(-c2ccc(F)cc2)s1 | 22.0* | 32.2* | 17.0 | 1917 | . | . | 16.9 | 9.6 | 10.6
COc1cccc2c1C(=O)c1c(O)c3c(c(O)c1C2=O)C[C@@](O)(C(=O)CO)C[C@@H]3O[C@H]1C[C@H](N)[C@H](O)[C@H](C)O1 | 20.5 | 12.7 | 28.3* | 1930 | 2222 | 2006 | 6.2 | -0.5 | 5.9
N#Cc1c(SCC(=O)O)nc(-c2ccccc2)c2c1CCCC2 | 10.9 | 30.2* | 17.4 | 1727 | . | . | 13.6 | 11.3 | 9.1
Cc1ccc([N+](=O)[O-])cc1N | 5.3 | -1.3 | 2.1 | 1648 | 2200 | 1774 | . | . | .
N#Cc1cc(C(=O)c2cc(Br)ccc2O)cn(Cc2ccccc2)c1=O | 14.0 | 7.6 | 31.3* | 1955 | 2306 | 1805 | 27.3* | 23.1* | 17.7
CCC1=NN2C(=N)/C(=C\c3cccn3-c3cccc(Cl)c3)C(=O)N=C2S1 | 6.5 | 27.6* | 11.9 | 1702 | 1886 | 1603 | 7.4 | 9.7 | 12.7
O=C(NNC(=O)C1CC(c2cccnc2)=NO1)Nc1ccccc1F (stereo unspecified) | 12.5 | 5.9 | 3.3 | 1468 | 2021 | 1755 | . | . | .
O=[N+]([O-])c1ccc(N/N=C/c2ccc[nH]2)cc1 | 27.5* | 12.3 | 16.7 | 1763 | 2294 | 1831 | 6.0 | 7.6 | 5.0
CCCN1C=CC(=C/C=C(\C#N)C(=O)OCC)C=C1 | 19.5 | 13.8 | 16.9 | 1797 | . | . | . | . | .

Bioassay records from PubChem.
